Consider 16 molecules from PubChem BioAssay (Tox21).

Several values for one entry are separate records, joined by “and”; a condition that tells them apart may be missing. Identical values can stand only once. Inconclusive results are not listed. The source holds several records for some structures; these can differ, active in one and inactive in another. Unmarked numbers belong to inactive results. Activity calls are given as the source filed them. Calls follow the shape of the dose curve; as a rule, active = well fitted cell-killing curve with a large enough effect in the repeat runs; inconclusive = weak or mixed curves, or effect the other way; inactive = flat fitted curve, though single readings scatter.
% is scaled to controls: 0 for no effect and ±100 for the full control effect; potency is read from the fitted curve at half-maximal effect.

The test can be described thus: qHTS RealTime-Glo MT Cell Viability Assay in HEK293 cells - 40 hour (AID 1224874). Also: nearly all actives have a fitted effect of over 50% in size. The note with it: RealTime-Glo luminescence; max response: stronger effect = lower value. The method, boiled down: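 Measured as luminescence from the same continuously cultured HEK293 wells at successive time points (0, 8, 16, 24, 32, 40 h) after compound addition. Reagent present from seeding; dosing at 5 h; incubation 37 C.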
(In general: Quantitative high-throughput screening tests each substance at several concentrations.)
Take `c1ccc2ncccc2c1`: the max response is -2.01% and 11.7%.

Regarding `Cc1ccc(C)c(O)c1`, the max response was 1.95% and 4.96%. Turning to `CNC[C@H](O)c1ccc(O)c(O)c1`, the max response was 2.12% and 11.8%.

As for `O=C1OC2(c3ccccc31)c1cc(I)c(O)c(I)c1Oc1c2cc(I)c(O)c1I`, the Potency is 49.1 µM (active) and the max response is -20.2%.

Take `CCOC(=O)C(C)Oc1ccc(Oc2cnc3cc(Cl)ccc3n2)cc1` (stereo not drawn): the Potency is 44.7 µM (active) and the max response was -24.7%. Consider `COc1ccc(C(=O)c2ccccc2O)c(O)c1`, for which the max response is -10.4%.

On to `CC(=O)Nc1ccc2c(c1)Cc1cc(NC(C)=O)ccc1-2`, for which the max response was 1.79% and 3.64%. The same measure, in the same setting: with `CN(C)/N=N/c1nc[nH]c1C(N)=O` the figure was -18.2% and -3.15%; with `COc1ccc2nc(N)sc2c1`, 7.94%; with `O=C(O)CCCC(=O)O`, -2.98% and 4.62%. Regarding `CCCN1C=CN(C)C1`, the max response was -1.14% and -1.07%. On the same count and under the same terms, with `NCCN` the figure was 7.37% and 0.29%. Still for that read-out and setting: with `Cc1cccc(Nc2ccccc2C(=O)O)c1C` the figure was -11.8% and 1.92%.

On to `CN1CCOCC1`, for which the max response was 8.86% and 4.46%. In the case of `Oc1c(Cl)ccc(Cl)c1Cl`, the max response is -14% and -18.1%. Same read-out and setting: with `Clc1ccc(Sc2cc(Cl)c(Cl)cc2Cl)cc1` the figure was -26.8% and 1%.
